Assay outcomes: PubChem, National Center for Advancing Translational Sciences (NCATS)
N370S GC mod: qHTS Assay for Inhibitors and Activators of N370S glucocerebrosidase as a Potential Chaperone Treatment of Gaucher Disease; N370S GC spleen homogenate, 4MU-glucoside fluorescence; Potency, µM (top dose mostly 59.4 µM), inactives show top-dose activity change, negative = inhibition, most hits filed as inhibitors; Lysosomal acid glucosylceramidase (Homo sapiens), P04062; AID 2101, 2009; hit rate 0.092% among 330,000;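 also: potency is read from the fitted curve at half-maximal effect; 0% = full enzyme activity and -100% = no enzyme basal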
GAA glycogen mod: qHTS Assay for Inhibitors and Activators of Human alpha-Glucosidase Cleavage of Glycogen; Potency, µM (titrated, usually from 76.4 µM), inactives show at the highest dose activity change, negative = inhibition, most hits filed as inhibitors; hit rate 0.38% among 300,000; Lysosomal alpha-glucosidase (Homo sapiens), P10253; recombinant GAA, glycogen substrate, Amplex Red glucose oxidase fluorescence;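 also: potency is read from the fitted curve at half-maximal effect; 0% = full enzyme reaction and -100% = no-enzyme basal signal; the screen sought inhibitors and activators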
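Recombinant enzyme (4 nM final) with compounds titrated up to 77 uM and bovine liver glycogen (30 ug) in citrate pH 5.0, 0.01% Tween-20, 37 C 40 min. Released glucose detected by Amplex Red/glucose oxidase (Ex 573/Em 610); AC50 from Hill fits.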
GLA inh pH 4.5: qHTS Assay for Inhibitors of Human alpha-Galactosidase at pH 4.5. Alpha-galactosidase A (Homo sapiens), P06280. purified enzyme, 4-MU-alpha-Gal fluorescence, pH 4.5. activity change, negative = inhibition, % at 105 µM. 230,000 tested, under 10 active. AID 1467, 2008;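 also: 0% = full activity with enzyme and -100% = basal without enzyme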
Target sequence (P06280 whole entry, looked up): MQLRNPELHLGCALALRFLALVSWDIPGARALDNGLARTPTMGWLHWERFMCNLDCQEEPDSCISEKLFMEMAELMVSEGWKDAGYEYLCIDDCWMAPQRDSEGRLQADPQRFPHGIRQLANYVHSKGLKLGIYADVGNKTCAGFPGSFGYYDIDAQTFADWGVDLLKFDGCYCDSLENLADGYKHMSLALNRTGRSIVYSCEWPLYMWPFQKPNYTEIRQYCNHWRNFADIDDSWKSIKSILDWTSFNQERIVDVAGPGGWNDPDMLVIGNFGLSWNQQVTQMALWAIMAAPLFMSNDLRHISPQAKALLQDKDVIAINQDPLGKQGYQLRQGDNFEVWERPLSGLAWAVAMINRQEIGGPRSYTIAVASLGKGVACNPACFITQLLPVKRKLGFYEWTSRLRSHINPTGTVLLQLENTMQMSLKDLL
aGal spleen mod: qHTS Assay for Inhibitors and Activators of Human alpha-Galactosidase From Spleen Homogenate; human spleen homogenate, 4MU-alpha-Gal fluorescence, 40 min; Potency, µM (highest dose often 80 µM), inactives show at the highest dose activity change, negative = inhibition, most hits filed as inhibitors; hit rate 0.008% among 240,000; AID 2107, 2009;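 also: potency is read from the fitted curve at half-maximal effect; 0% = enzyme with vehicle and -100% = no enzyme basal signal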
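Inhibition or activation of alpha-galactosidase in human spleen homogenate is scored by 4-MU fluorescence after 40 min at 37C, pH 5.0, with 1 mM substrate. AC50s come from concentration-response fitted to the Hill equation.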
GAA spleen mod: qHTS Assay for Inhibitors and Activators of Human alpha-Glucosidase From Spleen Homogenate. Potency, µM (titrated, usually from 79.9 µM), for inactives: top-dose activity change, negative = inhibition, hits mostly inhibitors. human spleen homogenate, 4-MU-alpha-glucoside fluorescence. AID 2112, 2009. hit rate 0.006% among 240,000. Lysosomal alpha-glucosidase (Homo sapiens), P10253;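 also: potency is read from the fitted curve at half-maximal effect; 0% = enzyme with vehicle and -100% = no enzyme basal signal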
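Compounds were titrated against alpha-glucosidase in spleen homogenate at pH 5.0, with 1 mM 4-methylumbelliferyl substrate for 40 min at 37 C. Reactions were quenched with pH 10 NaOH/glycine and fluorescence measured.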
GAA inh: qHTS Assay for Inhibitors of Human alpha-Glucosidase as a Potential Chaperone Treatment of Pompe Disease; Potency, µM (doses to about 76.9 µM), without a hit: top-dose activity change, negative = inhibition, hits mostly inhibitors; Lysosomal alpha-glucosidase (Homo sapiens), P10253; purified human GAA, 4-MU-alpha-glucoside fluorescence; hit rate 0.005% among 200,000; AID 1466, 2008;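 also: potency is read from the fitted curve at half-maximal effect; plate controls were uninhibited enzyme wells for no effect and no-enzyme background for full effect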
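Read-out is 4-methylumbelliferone fluorescence (Ex 365/Em 440 nm) after NaOH/glycine stop at pH 10. Enzyme 4 nM, substrate 400 uM, pH 5.0 citrate buffer, 20 min room temperature; AC50 from Hill-equation concentration-response.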
* hit, by the source's call; ? = inconclusive; · = not tested or not shown; [ ] = dose if it differs, or a comment. Rows were chosen to be rich in hits. Some 0.43% of all compounds tested hit in one or more screens of this group. Calls follow the shape of the dose curve; as a rule, active = well fitted curve in the direction sought with a large enough effect; inconclusive = small, poorly fitted or top-dose-only effect, or another doubt; inactive = no such curve, though single readings can be large; an effect the other way counts as inactive or inconclusive.

SMILES	N370S GC mod	GAA glycogen mod	GLA inh pH 4.5	aGal spleen mod	GAA spleen mod	GAA inh
O=C(/C=C/Nc1ccccc1O)c1ccco1	-7.0%	15.7µM*	-8.9	-4.7%	-0.7%	·
COc1cccc(-c2nc(N(C)C)c3ccccc3n2)c1	-9.2%	·	·	-2.7%	5.5%	·
C#CCOCCOCCOCCNc1nc(N2CCN(C(=O)CCCCCCCCCCNC(=O)[C@H]([C@@H](C)CC)n3cc(CCCCN=C(N)N)nn3)CC2)nc(N2CCN(C(=O)CCCCCCCCCCNC(=O)[C@H](CCCCN)n3cc(C)nn3)CC2)n1	15.8µM*	·	·	·	·	·
O=C(NC1(C(F)(F)F)Oc2ccccc2O1)N1CCCC1	2.3%	7.88µM*	2.0	3.6%	2.3%	-3.3%
C=C(C)C(=O)OC	8.9%	·	·	5.8%	0.4%	·
O=C1C2C3C=CC(CC3)C2C(=O)N1/N=C/c1ccc(O)c(O)c1 (configuration not stated)	0.2%	7.08µM*	-3.2	-0.7%	-4.1%	-1.0%
Cc1ccc(NC(=O)CCS(=O)(=O)c2ccc3c(c2)NC(=O)C(C)S3)cc1Cl (configuration not stated)	7.94µM*	·	·	·	·	·
CSc1cccc(NC(=O)CNC(=O)c2ccc3c(c2)OCO3)c1	5.2%	·	·	·	·	·
CCOC(=O)CNc1c(-c2ccc(Cl)cc2)nc2cnccn12	2.0%	39.8µM*	3.0	2.6%	0.7%	?
Cc1cccc(-c2ccc(C=Nc3c(C)n(C)n(-c4ccccc4)c3=O)o2)c1	0.7%	3.95µM*	0.2	6.3%	3.6%	-16.3%
COC(=O)c1nnc(C(=O)NCc2ccccc2)c2[nH]c3ccccc3c12	0.5%	·	-3.0	-7.7%	-1.9%	·
Cc1c(N=Cc2nc3ccccc3n2C)c(=O)n(-c2ccccc2)n1C	3.1%	11.2µM*	-0.9	4.5%	-0.7%	2.5%
COc1ccc(-c2nc3c(c4c2C[C@H](c2ccccc2)OC4)CN(S(=O)(=O)c2ccc(C)cc2)CC3)c(C)c1	-6.6%[12.8 µM]	·	0.0	-0.5%[17.5 µM]	4.9%[17.4 µM]	·
Cc1nc(N)sc1-c1csc(N(C)c2ccc(O)cc2)n1	-26.4%	25.1µM*	-18.4	0.0%	-1.3%	0.8%
COc1cccc(C2CC(=O)Nc3c2c(=O)[nH]c2nc4ccccc4n32)c1 (configuration not stated)	·	39.8µM*	·	·	·	·
COc1ccc(C2=Nn3c(nnc3-c3ccc(OC)c(OC)c3)SC2)cc1	-1.7%	·	·	0.9%	5.6%	·
CCOc1ccccc1/C=C/c1onc(C)c1S(=O)(=O)N1CCC(C(=O)N(CC)CC)CC1	-41.4%	·	·	·	·	·
Cc1ccc(C)c2sc(N)nc12	-11.3%	-8.3%	0.0	6.4%	11.8%	2.0%
CCN(c1ccccc1)S(=O)(=O)c1ccc(NC(=O)c2nc(SC)ncc2Cl)cc1	·	4.6%[76.3 µM]	·	·	·	·
COc1cccc(NC(=S)NNC(=O)C(C)n2nc(C)c([N+](=O)[O-])c2C)c1 (configuration not stated)	15.1%	10µM*	2.7	14.6%	8.5%	0.3%
COC1=CC(=O)C(O)=C/C1=C\C=C\c1ccccc1	-4.2%	·	-3.7	-1.5%	-3.8%	·
Cc1ccc(C(=O)OC[C@H]2O[C@H](Cl)C[C@@H]2OC(=O)c2ccc(C)cc2)cc1	10.8%	·	-1.3	1.8%	-2.5%	·
Cc1ccc(-c2nc3ncccn3c2NC(=O)C2CC2)cc1	0.1%	-4.1%	-19.9	7.5%	-0.3%	6.1%
Cc1oc2c(O)c(O)ccc2c(=O)c1-c1ccc(Cl)cc1	-9.1%	7.08µM*	·	·	·	·
O=C(/C=C/Nc1ccccc1Oc1ccccc1)c1ccco1	5.6%	-10.2%	-7.2	-8.3%	-2.9%	-5.5%
SMILES	N370S GC mod	GAA glycogen mod	GLA inh pH 4.5	aGal spleen mod	GAA spleen mod	GAA inh
C/C=C\C1=CCCC1Nc1ncnc2ccc(-c3c(C)noc3C)cc12 (configuration not stated)	-6.1%	·	·	-1.1%	-1.5%	·
CC(=O)/C(=N\Nc1ccc(C)cc1)N1CCOCC1	-18.3%	12.5µM*	-3.0	6.8%	1.1%	-1.9%
Cc1ccc(CNc2nc3c([nH]2)c(=O)n(C)c(=O)n3C)cc1	-1.9%	4.0%	3.8	0.7%	-6.3%	-3.1%
C=CC1=C2C=C(C3CC3)N(Cc3ccco3)C=C2C(=O)C(C)(OC(=O)c2ccco2)C1=O (configuration not stated)	-13.7%[12.8 µM]	·	7.8	-3.5%[17.5 µM]	2.3%[17.4 µM]	·
Cc1ccc(CNc2ccc(N3CCOCC3)cc2)cc1	-18.3%	6.31µM*	·	·	·	·
C/C(=N\NC(=O)CSCc1ccccc1Cl)c1cc(O)ccc1O	-5.6%	35.5µM*	-5.0	10.6%	2.0%	2.2%
CCNc1ccc(S(=O)(=O)N(C)C)cc1NCC(=O)Nc1ccc(Br)cc1F	8.9%	?	0.2	3.6%	-4.6%	0.0%
CCN1CCS/C1=C/C=C/C1=[N+](CC)CCS1	7.94µM*	-9.5%	?	-19.9%	?	?
Cc1ccc(OCCn2cc(C(=S)N3CCCC3)c3ccccc32)cc1C	12.8%	-2.7%	2.6	-2.4%	-18.9%	1.0%
COc1cc(NC(=O)O[C@@H]2C(=O)c3cc(Br)ccc3O[C@H]2c2ccc3c(c2)OCO3)cc(OC)c1OC	-15.5%	·	-2.9	-6.9%	-1.7%	·
